Over roughly 16,000 sequences, “rpm ratio (pull-down/input)” has its median near 0.5; the highest 2% begin near 5.5. For the sample, the highest values were picked, then their nearest neighbours and some sequences at random.
What follows are sequences tested against T1, MBP-FoxP3dN (Mus musculus, UniProt Q99JB6 188-423) (assay: PD-seq (MBP pull-down with sequencing); 20 mM Tris-HCl pH 7.5, 100 mM NaCl, 1.5 mM MgCl2, 0.4 uM protein, 0.1 uM dsDNA library, 30 min, room temperature, amylose pull-down; high values mean tight binding). Details: protein: recombinant; tags: His6-MBP; chain copies: 2; dsDNA, one strand shown.
T1 sequence: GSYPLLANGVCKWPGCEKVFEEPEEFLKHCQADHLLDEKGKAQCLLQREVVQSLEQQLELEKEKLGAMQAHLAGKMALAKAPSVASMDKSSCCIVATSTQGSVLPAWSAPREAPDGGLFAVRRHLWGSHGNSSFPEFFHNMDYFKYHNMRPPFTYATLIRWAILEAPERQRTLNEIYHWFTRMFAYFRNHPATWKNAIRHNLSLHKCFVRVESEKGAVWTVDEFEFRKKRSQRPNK
Procedure, shortened: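 Binding is the reads-per-million enrichment of pull-down relative to input, pooled across replicates. For this, 0.4 µM His6-MBP-tagged mouse FoxP3 or FoxP1 fragment lacking the N-terminus, made in E. coli, was incubated with 0.1 µM Klenow-filled double-stranded degenerate DNA library for 30 min at room temperature in Tris pH 7.5 buffer with NaCl and MgCl2. Complexes bound to amylose resin were washed three times before proteinase K released the DNA for PCR barcoding and Illumina sequencing.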

Sequence	binding signal
GATGATTGTTCTCCCAGCTGATGAATTTGTCTATTCGAGTAAACAAATTTTCCTAATCTTTCTGTTCAAGCGCCATCTAC	5.7 RPM ratio (pull-down/input)
GATGATTGTTCTCCCAGCTGATGAATTGTTGTGTTCGAGTAAACAAATTTTCCTAATCTTTCTGTTCAAGCGCCATCTAC	6.09 RPM ratio (pull-down/input)
GATGATTGTTCTCCCAGCTGATGAATTGTGCGTTTCGAGTAAACAAATTTTCCTAATCTTTCTGTTCAAGCGCCATCTAC	5.5 RPM ratio (pull-down/input)
GATGATTGTTCTCCCAGCTGATGAATTTTGTATTTCGAGTAAACAAATTTTCCTAATCTTTCTGTTCAAGCGCCATCTAC	5.33 RPM ratio (pull-down/input)
GATGATTGTTCTCCCAGCTGATGAATTAGTTGTGTCGAGTAAACAAATTTTCCTAATCTTTCTGTTCAAGCGCCATCTAC	6.21 RPM ratio (pull-down/input)
GATGATTGTTCTCCCAGCTGATGAATTACCCAACTCGAGTAAACAAATTTTCCTAATCTTTCTGTTCAAGCGCCATCTAC	0.253 RPM ratio (pull-down/input)
GATGATTGTTCTCCCAGCTGATGAATTAGTCTGATCGAGTAAACAAATTTTCCTAATCTTTCTGTTCAAGCGCCATCTAC	0.373 RPM ratio (pull-down/input)
GATGATTGTTCTCCCAGCTGATGAATTCACGTGTTCGAGTAAACAAATTTTCCTAATCTTTCTGTTCAAGCGCCATCTAC	0.58 RPM ratio (pull-down/input)
GATGATTGTTCTCCCAGCTGATGAATTGCCCCCTTCGAGTAAACAAATTTTCCTAATCTTTCTGTTCAAGCGCCATCTAC	0.413 RPM ratio (pull-down/input)
GATGATTGTTCTCCCAGCTGATGAATTGCCATCCTCGAGTAAACAAATTTTCCTAATCTTTCTGTTCAAGCGCCATCTAC	0.935 RPM ratio (pull-down/input)
GATGATTGTTCTCCCAGCTGATGAATTTTATTAGTCGAGTAAACAAATTTTCCTAATCTTTCTGTTCAAGCGCCATCTAC	4.27 RPM ratio (pull-down/input)
GATGATTGTTCTCCCAGCTGATGAATTCTTTTTATCGAGTAAACAAATTTTCCTAATCTTTCTGTTCAAGCGCCATCTAC	0.332 RPM ratio (pull-down/input)
GATGATTGTTCTCCCAGCTGATGAATTAAGCAGCTCGAGTAAACAAATTTTCCTAATCTTTCTGTTCAAGCGCCATCTAC	1.33 RPM ratio (pull-down/input)
GATGATTGTTCTCCCAGCTGATGAATTGCCCATGTCGAGTAAACAAATTTTCCTAATCTTTCTGTTCAAGCGCCATCTAC	0.577 RPM ratio (pull-down/input)
GATGATTGTTCTCCCAGCTGATGAATTCTGGGGGTCGAGTAAACAAATTTTCCTAATCTTTCTGTTCAAGCGCCATCTAC	0.456 RPM ratio (pull-down/input)
GATGATTGTTCTCCCAGCTGATGAATTCTTGACCTCGAGTAAACAAATTTTCCTAATCTTTCTGTTCAAGCGCCATCTAC	0.216 RPM ratio (pull-down/input)
GATGATTGTTCTCCCAGCTGATGAATTCCACCTATCGAGTAAACAAATTTTCCTAATCTTTCTGTTCAAGCGCCATCTAC	0.432 RPM ratio (pull-down/input)
GATGATTGTTCTCCCAGCTGATGAATTACACTATTCGAGTAAACAAATTTTCCTAATCTTTCTGTTCAAGCGCCATCTAC	0.606 RPM ratio (pull-down/input)
GATGATTGTTCTCCCAGCTGATGAATTTGGCCATTCGAGTAAACAAATTTTCCTAATCTTTCTGTTCAAGCGCCATCTAC	4.06 RPM ratio (pull-down/input)
GATGATTGTTCTCCCAGCTGATGAATTGGGAACTTCGAGTAAACAAATTTTCCTAATCTTTCTGTTCAAGCGCCATCTAC	0.252 RPM ratio (pull-down/input)
GATGATTGTTCTCCCAGCTGATGAATTCTAAACTTCGAGTAAACAAATTTTCCTAATCTTTCTGTTCAAGCGCCATCTAC	0.381 RPM ratio (pull-down/input)

Sequence	binding signal
GATGATTGTTCTCCCAGCTGATGAATTTACCGCATCGAGTAAACAAATTTTCCTAATCTTTCTGTTCAAGCGCCATCTAC	1.17 RPM ratio (pull-down/input)
GATGATTGTTCTCCCAGCTGATGAATTGAGCATTTCGAGTAAACAAATTTTCCTAATCTTTCTGTTCAAGCGCCATCTAC	6.08 RPM ratio (pull-down/input)
GATGATTGTTCTCCCAGCTGATGAATTATTTATGTCGAGTAAACAAATTTTCCTAATCTTTCTGTTCAAGCGCCATCTAC	2.12 RPM ratio (pull-down/input)
GATGATTGTTCTCCCAGCTGATGAATTCTGTGTTTCGAGTAAACAAATTTTCCTAATCTTTCTGTTCAAGCGCCATCTAC	3.31 RPM ratio (pull-down/input)
GATGATTGTTCTCCCAGCTGATGAATTGTTGCAATCGAGTAAACAAATTTTCCTAATCTTTCTGTTCAAGCGCCATCTAC	5.54 RPM ratio (pull-down/input)
GATGATTGTTCTCCCAGCTGATGAATTTTTATTGTCGAGTAAACAAATTTTCCTAATCTTTCTGTTCAAGCGCCATCTAC	0.972 RPM ratio (pull-down/input)
GATGATTGTTCTCCCAGCTGATGAATTTTAAGCATCGAGTAAACAAATTTTCCTAATCTTTCTGTTCAAGCGCCATCTAC	0.881 RPM ratio (pull-down/input)
GATGATTGTTCTCCCAGCTGATGAATTTCAGCAATCGAGTAAACAAATTTTCCTAATCTTTCTGTTCAAGCGCCATCTAC	1.94 RPM ratio (pull-down/input)
GATGATTGTTCTCCCAGCTGATGAATTTAGTTACTCGAGTAAACAAATTTTCCTAATCTTTCTGTTCAAGCGCCATCTAC	3.04 RPM ratio (pull-down/input)
GATGATTGTTCTCCCAGCTGATGAATTAATTCTGTCGAGTAAACAAATTTTCCTAATCTTTCTGTTCAAGCGCCATCTAC	0.249 RPM ratio (pull-down/input)
GATGATTGTTCTCCCAGCTGATGAATTTATTTCTTCGAGTAAACAAATTTTCCTAATCTTTCTGTTCAAGCGCCATCTAC	3.01 RPM ratio (pull-down/input)
GATGATTGTTCTCCCAGCTGATGAATTTATTCTATCGAGTAAACAAATTTTCCTAATCTTTCTGTTCAAGCGCCATCTAC	0.549 RPM ratio (pull-down/input)
GATGATTGTTCTCCCAGCTGATGAATTCGCTGCATCGAGTAAACAAATTTTCCTAATCTTTCTGTTCAAGCGCCATCTAC	1.02 RPM ratio (pull-down/input)
GATGATTGTTCTCCCAGCTGATGAATTCAGCAGCTCGAGTAAACAAATTTTCCTAATCTTTCTGTTCAAGCGCCATCTAC	0.994 RPM ratio (pull-down/input)
GATGATTGTTCTCCCAGCTGATGAATTGTGTTTTTCGAGTAAACAAATTTTCCTAATCTTTCTGTTCAAGCGCCATCTAC	6.66 RPM ratio (pull-down/input)
GATGATTGTTCTCCCAGCTGATGAATTTGCAAATTCGAGTAAACAAATTTTCCTAATCTTTCTGTTCAAGCGCCATCTAC	0.496 RPM ratio (pull-down/input)
GATGATTGTTCTCCCAGCTGATGAATTCCCTGTTTCGAGTAAACAAATTTTCCTAATCTTTCTGTTCAAGCGCCATCTAC	0.346 RPM ratio (pull-down/input)
GATGATTGTTCTCCCAGCTGATGAATTTTACTCATCGAGTAAACAAATTTTCCTAATCTTTCTGTTCAAGCGCCATCTAC	0.402 RPM ratio (pull-down/input)
GATGATTGTTCTCCCAGCTGATGAATTGAGGCCGTCGAGTAAACAAATTTTCCTAATCTTTCTGTTCAAGCGCCATCTAC	0.905 RPM ratio (pull-down/input)
GATGATTGTTCTCCCAGCTGATGAATTCCTGAATTCGAGTAAACAAATTTTCCTAATCTTTCTGTTCAAGCGCCATCTAC	0.481 RPM ratio (pull-down/input)

From article PMC12820563, “FoxP3 forms a head-to-head dimer in vivo and stabilizes its multimerization on adjacent microsatellites”
